Values without a mark were called inactive. Calls of active or inactive are those of the source. Calls follow the shape of the dose curve; as a rule, active = well fitted curve in the direction sought with a large enough effect in the repeat runs; inconclusive = weak or mixed curves; inactive = flat fitted curve, though single readings scatter. Positions of bridges follow the written chain, without caps; N, C: chain ends. Non-standard residues stand in square brackets, D forms with d. Residues, ends and D or L forms follow the SMILES beside them. *: point of attachment. X2 = CC[C@H](C)CCCCC(=O)*; Dab = NCC[C@H](N)C(=O)O
assay: qHTS assay to test for compound auto fluorescence at 590 nm (red) in HEK293 cells (AID 720679); conditions: red autofluorescence 540/590 nm; series mostly up to 46 µM; fluorescence, % of fluorescent control: at the top concentration
Procedure, shortened: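 Each well held 2,000 HEK293 cells in medium containing 10% dialyzed FBS. Following 4-5 hr attachment at 37C, 23 nL test compound or DMSO was added; plates sat overnight, and red fluorescence (540/590nm) was recorded.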
% is scaled to controls: 0 for no effect and ±100 for the full control effect.

SMILES	fluorescence, % of fluorescent control	Potency
C[C@]12C=CC(=O)N[C@@H]1CC[C@@H]1[C@@H]2CC[C@]2(C)[C@@H](C(=O)Nc3cc(C(F)(F)F)ccc3C(F)(F)F)CC[C@@H]12	0.234%	
COc1ccc(C(=O)CCC(=O)O)c2ccccc12	0.0026%	
COc1ccc2cc([C@H](C)CO)ccc2c1	-0.0393%	
Cn1c(=O)c2c(ncn2CCOC(=O)C(C)(C)Oc2ccc(Cl)cc2)n(C)c1=O	-0.176%	
CCCCCC(O)/C=C/C=O (centres undefined)	-0.117%	
CCC(C)[C@H]1O[C@]2(C=C[C@@H]1C)C[C@@H]1C[C@@H](C/C=C(\C)[C@@H](O[C@H]3C[C@H](OC)[C@@H](O[C@H]4C[C@H](OC)[C@H](NC(C)=O)[C@H](C)O4)[C@H](C)O3)[C@@H](C)/C=C/C=C3\CO[C@@H]4[C@H](O)C(C)=C[C@@H](C(=O)O1)[C@]34O)O2 (some centres undefined)		inactive
CC1(C)N=C(N)N=C(N)N1c1ccc(Cl)cc1	0.0198%	
CN(C)C(=O)CCSC(SCCC(=O)O)c1cccc(/C=C/c2ccc3ccc(Cl)cc3n2)c1 (centres undefined)	0.153%	
C[C@H](CCCC(C)(C)O)[C@H]1CC[C@H]2[C@@H]3CC=C4C[C@@H](O)CC[C@]4(C)[C@H]3CC[C@]12C	-0.0215%	
CNC(=O)c1c(I)c(C(=O)NCC(=O)Nc2c(I)c(C(=O)O)c(I)c(C(=O)NCCO)c2I)c(I)c(N(C)C(C)=O)c1I	-0.646%	
C=C1CC[C@@H]2[C@](C)(CO)[C@H](O)CC[C@@]2(C)[C@@H]1C/C=C1/C(=O)OC[C@H]1O	0.436%	
C[C@H](CSC(=O)c1ccccc1)C(=O)N1C[C@@H](Sc2ccccc2)C[C@H]1C(=O)O	-0.0823%	
C=C[C@]1(C)C[C@@H](OC(=O)CSCCN(CC)CC)[C@]2(C)[C@H](C)CC[C@]3(CCC(=O)[C@H]32)[C@@H](C)[C@@H]1O	0.0183%	
O=C(O)C1=C(CSc2nnnn2CS(=O)(=O)O)CS[C@@H]2[C@H](NC(=O)[C@H](O)c3ccccc3)C(=O)N12	-1.28%	
COc1cc(/C=C/C(=O)N2CCN(CC(=O)N3CCCC3)CC2)cc(OC)c1OC	0.101%	
CCOC(=O)c1c[nH]c2cc(OCC(C)C)c(OCC(C)C)cc2c1=O	0.57%	
CCCCCCCCCCCCCCCCCCCCCCO	-0.148%	
CC1=C(/C=C/C(C)=C/C=C/C(C)=C/C(=O)Oc2c(C)c(C)c3c(c2C)CC[C@@](C)(CCC[C@H](C)CCC[C@H](C)CCCC(C)C)O3)C(C)(C)CCC1	-0.212%	
CC(C)CCCC(C)NC(C)C (centres undefined)	0.0474%	
O=C(O)CCC/C=C\C[C@@H]1[C@@H](/C=C/[C@@H](O)COc2cccc(C(F)(F)F)c2)[C@H](O)C[C@@H]1O	0.106%	

SMILES	fluorescence, % of fluorescent control	Potency
O=C(O)COc1ccc(CCNS(=O)(=O)c2ccccc2)s1	-0.244%	
CO[C@H]1C[C@@H]2CC[C@@H](C)[C@@](O)(O2)C(=O)C(=O)N2CCCC[C@H]2C(=O)O[C@H]([C@H](C)C[C@@H]2CC[C@@H](OC(=O)C(C)(CO)CO)[C@H](OC)C2)CC(=O)[C@H](C)/C=C(\C)[C@@H](O)[C@@H](OC)C(=O)[C@H](C)C[C@H](C)/C=C/C=C/C=C/1C	0.0941%	
CC[C@H](C)CCCCC(=O)N[C@@H](CCN)C(=O)N[C@H](C(=O)N[C@@H](CCN)C(=O)N[C@H]1CCNC(=O)[C@@H]([C@H](C)O)NC(=O)[C@H](CCN)NC(=O)[C@H](CCN)NC(=O)[C@H](CC(C)C)NC(=O)[C@@H](CC(C)C)NC(=O)[C@H](CCN)NC1=O)[C@@H](C)O (X2-[Dab]T[Dab][Dab][Dab][dL]L[Dab][Dab][dT]; lactam 4-C)	0.404% [at 18.6 µM]	
C#C[C@]1(O)CC[C@H]2[C@@H]3CCC4=CC(=O)CC[C@@H]4[C@H]3C(=C)C[C@@]21CC	0.0308%	
C=C1CC[C@H](O)CC1=C/C=C1\CCC[C@]2(C)[C@@H]([C@H](C)CCCC(C)(C)O)CC[C@@H]12	-0.198%	
CC(=O)Nc1c(I)c(C(=O)O)c(I)c(N(C)C(C)=O)c1I	0.412%	
CC1(C)S[C@@H]2[C@H](NC(=O)[C@H](N)c3ccccc3)C(=O)N2[C@H]1C(=O)OCOC(=O)[C@@H]1N2C(=O)C[C@H]2S(=O)(=O)C1(C)C	0.0029%	
CNC(C)CCC=C(C)C (centres undefined)	0.0096%	
Cc1c(Cl)cccc1Nc1ncccc1C(=O)O	0.475%	
CN(CCO)CC(O)Cn1cnc2c1c(=O)n(C)c(=O)n2C (centres undefined) (tested in a mixture with another compound)	0.112%	
CC[C@H](C)CCCCC(=O)N[C@@H](CCN)C(=O)N[C@H](C(=O)N[C@@H](CCN)C(=O)N[C@H]1CCNC(=O)[C@H]([C@@H](C)O)NC(=O)[C@H](CCN)NC(=O)[C@H](CCN)NC(=O)[C@H](CC(C)C)NC(=O)[C@@H](CC(C)C)NC(=O)[C@H](CCN)NC1=O)[C@@H](C)O (X2-[Dab]T[Dab][Dab][Dab][dL]L[Dab][Dab]T; lactam 4-C)	-0.806%	
CCCCCCCCCCCC(=O)OC[C@@H](O)C1OC[C@H](O)[C@H]1O (some centres undefined)	0.206%	
CCOc1ccc(N=Nc2ccc(N)cc2N)cc1	-0.951%	
FCOC(C(F)(F)F)C(F)(F)F	-0.148%	
CCNC(=O)[C@@H]1CCCN1C(=O)[C@H](CCCN=C(N)N)NC(=O)[C@H](CC(C)C)NC(=O)[C@@H](Cc1c[nH]c2ccccc12)NC(=O)[C@H](Cc1ccc(O)cc1)NC(=O)[C@H](CO)NC(=O)[C@H](Cc1c[nH]c2ccccc12)NC(=O)[C@H](Cc1cnc[nH]1)NC(=O)[C@@H]1CCC(=O)N1	0.253%	
C[N@+]12CCCC[C@@H]1CCC(=C(c1cccs1)c1cccs1)C2	-0.0064%	
O=C(OC[C@H]1O[C@](O)(COC(=O)c2cccnc2)[C@@H](OC(=O)c2cccnc2)[C@@H]1OC(=O)c1cccnc1)c1cccnc1	0.521%	
COC(=O)CCC[N+](C)(C)C	0.286%	
CCCCCCCCCCCCCCCC(=O)OCC(COC(=O)CCCCCCCCCCCCCCC)OC(=O)CCCCCCCCCCCCCCC	-0.0671%	

From PubChem BioAssay (Tox21)
